About 4,000 (1.3%) of roughly 300,000 compounds were called active.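 Rule for the calls: active = mean replicate score, as percent of positive control median, at least 50; inconclusive = mean below 50 but one replicate at or above 50; inactive = mean and every replicate below 50.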 The entries come from a sample that favours actives as a whole.
assay: kanamycin survival loss of SKKanGAS strain – BacTiter-Glo luminescence, streptokinase expression inhibitor project, primary screen (AID 1662);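 note: strain carries kanamycin resistance gene driven by streptokinase promoter and grows in 40 µg/ml kanamycin; loss of luminescence reflects streptokinase promoter inhibition or plain growth inhibition; 0% = median of DMSO wells and 100% = positive control at its reference dose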; settings: S. pyogenes SKKanGAS, kanamycin growth, 6 h, at 7.5 µM, hits give high values

| SMILES | inhibition |
| --- | --- |
| O=C(NCCS(=O)(=O)N1CCN(c2ccccc2)CC1)c1ccco1 | -0.162% (inactive) |
| CC(C)CCC(C)NC(=O)c1ccc2nccnc2c1 (stereo not given) | -6.24% (inactive) |
| Cc1ccccc1N1CCN(C2CCCN(C(=O)c3ocnc3C)C2)CC1 (stereo not given) | -0.706% (inactive) |
| CN(C)CCn1c2c(c(SCC(=O)Nc3ccccc3C(F)(F)F)nc1=O)CCCC2 | -16.8% (inactive) |
| Cc1ccc(-c2ccc(=O)n(Cc3ccc(F)cc3Cl)n2)cc1 | 12.7% (inactive) |
| CSc1ccc(CNC(=O)c2ccc(NC(=O)C3=CSCCO3)cc2)cc1 | -10.5% (inactive) |
| N=c1c2c(-c3ccccc3)c(-c3ccccc3)oc2ncn1Cc1ccco1 | 63.5% (active) |
| Cc1nnc(SCC(=O)Nc2cccc(N)c2)n1-c1ccccc1 | 8.19% (inactive) |
| CC1(C)C2CCC1(CS(=O)(=O)NCCc1c[nH]c3ccccc13)C(=O)C2 (stereo not given) | -7.05% (inactive) |
| O=[N+]([O-])c1ccc(NCCCO)c(C(F)(F)F)c1 | 0.29% (inactive) |
| CCOc1ccc(C(=O)Nc2cc(Cl)ccc2-n2cncn2)cc1OC | -2.54% (inactive) |
| CSCCNC(=O)c1ccc2nc(Cc3ccccc3F)oc2c1 | 2.77% (inactive) |
| Cc1sc2nc(SCC(N)=O)n(C)c(=O)c2c1C | -2.36% (inactive) |
| COc1cc(/C=C2\CCCc3c2nc2ccccc2c3C(=O)O)cc(Cl)c1O | 15.8% (inactive) |
| CC(=O)N[C@H]1[C@H]([C@H](O)[C@H](O)CO)OC(C(=O)O)=C[C@@H]1O | -0.96% (inactive) |
| C=CCC(C(=O)c1ccccc1)[N+](C)(C)CC=C (stereo not given) | 2.59% (inactive) |
| FC(F)(F)c1cccc(-c2cc3ccccc3nc2N2CCCC2)c1 | 51.7% (active) |
| COC(=O)Cn1cc(/C=C/[N+](=O)[O-])c2ccccc21 | 0.686% (inactive) |
| NC(=O)NC(=O)CSc1nc2cc([N+](=O)[O-])ccc2n1-c1cccc(C(F)(F)F)c1 | 97.7% (active) |
| Cc1ccc(NC(=O)C2CC(=O)N(c3ccc4c(c3)OCCO4)C2)cc1S(=O)(=O)N1CCCCCC1 (stereo not given) | -2.91% (inactive) |
| Cc1c(Cl)c([N+](=O)[O-])nn1Cc1ccc(C(=O)N/N=C\c2cc(Cl)ccc2O)o1 | 96.5% (active) |
| COc1ccc(S(=O)(=O)N2CCOCC2)cc1C(=O)Nc1nc2ccccc2s1 | 1.7% (inactive) |
| CC(C)c1nc2cc(C(=O)NC(C)c3cnn(C)c3)ccc2o1 (stereo not given) | -0.746% (inactive) |
| CCC(C)C(=O)Nc1cc([N+](=O)[O-])ccc1Cl (stereo not given) | -5.67% (inactive) |

| SMILES | inhibition |
| --- | --- |
| CCCCCC(O)(CCN1CCCCC1)c1ccccc1 (stereo not given) | -0.734% (inactive) |
| C=CCNc1nc(N)c([N+](=O)[O-])c(NC2CCCCC2)n1 | 6.03% (inactive) |
| Cc1cccc(N2CCN(C(=O)c3cnn4c(C(F)F)cc(-c5ccccc5)nc34)CC2)c1C | 38.6% (inactive) |
| NNC(=O)c1ccc(COCC(F)(F)C(F)F)cc1 | -2.77% (inactive) |
| CCn1c(SCC(=O)Nc2ccc(S(=O)(=O)Nc3onc(C)c3C)cc2)nnc1-c1ccccc1 | -0.983% (inactive) |
| CN(C)c1nc(=Nc2cccc(Cl)c2)ss1 | 53.2% (active) |
| CCOC(=O)/C(C#N)=C/c1cn(CCC(=O)O)nc1-c1ccc(Br)cc1 | -0.784% (inactive) |
| CCc1ccc(NC(=O)CN2C(=O)COc3ccc(S(=O)(=O)N4CCCC4)cc32)cc1 | 2.1% (inactive) |
| COC(=O)N/N=C/c1c[n+]([O-])c2ccccc2[n+]1[O-] | 50.6% (active) |
| O=C(COC(=O)c1ccccc1SCC(=O)N1CCCC1)Nc1ccccc1OC(F)F | 34% (inactive) |
| O=C(C1CCCO1)N(c1ccc(F)cc1)C1C=CS(=O)(=O)C1 (stereo not given) | -0.303% (inactive) |
| CCCNC(=O)C(=O)Nc1cc2c3c(c1)CCC(=O)N3CCC2 | -4.99% (inactive) |
| CCC(NC(=O)C1CCCC1)c1ccc(C)cc1 (stereo not given) | 5.2% (inactive) |
| Clc1ccc(C2CC(c3cccs3)n3ncnc3N2)cc1Cl (stereo not given) | -0.937% (inactive) |
| O=C(Nc1ccc2nc3n(c(=O)c2c1)CCCCC3)c1ccccc1Cl | -2.99% (inactive) |
| CCCCn1c(CCCNC(=O)CC)nc2ccccc21 | -0.548% (inactive) |
| CCCn1c(C2CCCN2c2nc(-c3ccc(C)cc3)cs2)nc2cc(Cl)c(N3CCCCC3)cc21 (stereo not given) | 9.01% (inactive) |
| Cc1cc(C)c(NC(=O)c2oc3ccccc3c2COc2ccccc2)c(C)c1 | 58.7% (active) |
| CC1(C)CC2CC(C)(CN2c2ncnc3ccc(Br)cc23)C1 (stereo not given) | 18.3% (inactive) |
| c1ccc(-c2nc(NCc3ccco3)c3ccccc3n2)cc1 | -7.68% (inactive) |
| CSCc1nnc(NC(=O)c2ccc(S(=O)(=O)N3CCCCC3C)cc2)o1 (stereo not given) | 39.4% (inactive) |
| Cc1cc(C)cc(N(CCC#N)C(=O)CN2C(=O)NC3(CCCC3)C2=O)c1 | -1.7% (inactive) |
| COC(=O)C1[C@H]2SC(C)(C)C(C(=O)OC)N2C(=O)N1Cc1nc2ccccc2s1 (stereo not given in full) | 6.63% (inactive) |
| CCOC(=O)NNc1cc(C(F)(F)F)ccn1 | 0.731% (inactive) |

| SMILES | inhibition |
| --- | --- |
| N=c1c2c(-c3ccccc3)c(-c3ccccc3)n(Cc3ccccc3)c2ncn1CCCO | -1.98% (inactive) |
| COc1ccc(-c2oc3ncn(Cc4ccco4)c(=N)c3c2-c2ccc(OC)cc2)cc1 | 55% (active) |
| O=C(CN1C(=O)/C(=C\c2ccccc2F)SC1=S)Nc1nc2ccccc2s1 | 94.2% (active) |
| COc1ccc(CCNC(=O)C(=O)Nc2ccc3nc4n(c(=O)c3c2)CCCCC4)cc1OC | 58.4% (active) |
| CCC(=O)N1CCN(c2ccccc2NC(=O)COc2cccc(C)c2C)CC1 | 5.73% (inactive) |
| COc1ccccc1CNS(=O)(=O)c1cc2c3c(c1)CCC(=O)N3CCC2 | -8.56% (inactive) |
| COc1c(N2CCN(C(=S)Nc3ccccc3F)C(C)C2)c(F)cc2c(=O)c(C(=O)O)cn(C3CC3)c12 (stereo not given) | 104% (active) |
| Cc1ccc2nnn(Cc3cccc(C(C)(C)C)c3O)c2c1 | 11.4% (inactive) |
| CC1(C)C=C2[C@H]3CC[C@@H]4[C@@]5(C)CCC(=O)C(C)(C)[C@@H]5CC[C@@]4(C)[C@]3(C)CC[C@@]2(C(=O)O)CC1 | 96.7% (active) |
| Cc1c(C(N)=O)sc2ncn(CCOc3ccccc3)c(=O)c12 | 2.66% (inactive) |
| CCOC(=O)N/N=C/c1cn(Cc2ccccc2Cl)c2ccccc12 | 6.39% (inactive) |
| Cc1sc2nc(SCCO)n(-c3ccccc3)c(=O)c2c1C | 7.52% (inactive) |
| O=C(O)CCn1cc(/C=C/C(=O)c2ccc(Cl)cc2)c(-c2cccc(Br)c2)n1 | 63.3% (active) |
| CCCCCCCCCCCCN1[C@@H](CC(C)=O)c2cc(F)cc(F)c2S1(=O)=O | 18.6% (inactive) |
| O=C(CSc1nc2ccccc2c(=O)[nH]1)Nc1nc(-c2ccc(Br)cc2)cs1 | 4.78% (inactive) |
| COc1cccc(NS(=O)(=O)c2ccc(-c3coc(C)n3)cc2)c1 | 2.27% (inactive) |
| Cc1[nH]n(-c2ccccc2)c(=O)c1/C=N/NC(=O)c1ccoc1C | -29.8% (inactive) |
| COc1ccc(N=Nc2c(-c3ccc(OC)cc3)[nH]oc2=O)cc1 | 6.47% (inactive) |
| CCCOc1ccc(-c2nc(N)n[nH]2)cc1 | -0.246% (inactive) |
| O=C(CCc1nnc2ccc(NCc3ccco3)nn12)Nc1cc(F)ccc1F | -0.213% (inactive) |
| COc1ccc(NC(=O)CN(C)C(=O)/C=C/c2cn(Cc3ccccc3)nc2-c2cccnc2)cc1 | 18.3% (inactive) |
| CO/N=C(\C(=O)N[C@@H]1C(=O)N2C(C(=O)O)=C(COC(C)=O)CS[C@H]12)c1csc(N)n1 (stereo in doubt) | 33% (inactive) |
| CC[N+]1(CC)CC2=Cc3ccccc3CC2C1 (stereo not given) | 5.88% (inactive) |
| N#Cc1ccc(OCc2nnc(-c3ccc([N+](=O)[O-])cc3)o2)cc1 | 4.26% (inactive) |

| SMILES | inhibition |
| --- | --- |
| O=S(=O)(c1cccc(-c2cn3ccccc3n2)c1)N1CCCC1 | -3.54% (inactive) |
| CCOC(=O)c1sc(=S)n2c1[nH]c(=O)c1ccc(C(=O)OC)cc12 | 66.6% (active) |
| COCC1CCN(C(=O)CCc2nnc(C3(c4ccc(Cl)cc4)CCC3)o2)C1 (stereo not given) | 49.5% (active) |
| O=C(NCc1cccnc1)Nc1cccc(NC(=O)NCc2cccnc2)c1F | -0.181% (inactive) |
| Clc1ccc(-c2cc(C3CCNCC3)[nH]n2)c(Cl)c1 | 7.25% (inactive) |
| CCOc1cc(-c2cc(-c3ccc(NC(C)=O)cc3)nc(N)c2C#N)ccc1O | 83.8% (active) |
| CS(=O)(=O)N1CCN(CC(=O)NC2CCCC2)CC1 | -2.39% (inactive) |
| CCOC(=O)c1ccc(Nc2cc3ccccc3c(=O)[nH]2)cc1 | 3.57% (inactive) |
| CCCn1c(=N)n(CC(=O)c2ccc(Cl)c(Cl)c2)c2ccccc21 | 2.77% (inactive) |
| Cc1ccc(-c2csc(NNC(=O)c3ccccc3)n2)cc1 | 55.1% (active) |
| COc1ccccc1CCNC(=O)c1c(C)nn(CC(C)C)c1Cl | -0.777% (inactive) |
| COC(=O)C1=C(C)NC(=O)CC1c1ccccc1OC (stereo not given) | 4.98% (inactive) |
| CC1CCc2c(nc3ncnn3c2Nc2ccc(OC(F)(F)F)cc2)C1 (stereo not given) | 2.5% (inactive) |
| CC1(C)SC2C(NC(=O)COc3ccccc3)C(=O)N2C1C(=O)O (stereo not given) | 102% (active) |
| CC(C)Cn1c(N)c(C(=O)NCc2cccs2)c2nc3ccccc3nc21 | 88.2% (active) |
| O=C(CN1CCSCC1)N/N=C/c1ccc(F)cc1F | -4.84% (inactive) |
| COc1ccc(-c2cc(-c3ccc(N)cc3)nc(N)c2C#N)cc1OC | 9.35% (inactive) |
| COCCSc1nnc(NC(=O)CCS(=O)(=O)Cc2ccccc2)s1 | -1.08% (inactive) |
| CC(c1cccnc1)N(CCN(C)C)C(=O)Nc1ccc(Cl)c(Cl)c1 (stereo not given) | -0.312% (inactive) |
| COc1ccccc1N1CCN(C(=O)CCS(=O)(=O)c2ccc3c(c2)NC(=O)C(C)S3)CC1 (stereo not given) | -2.2% (inactive) |
| O=C(COC(=O)c1cccc(Br)c1)Nc1cccc2c1C(=O)c1ccccc1C2=O | -1.24% (inactive) |
| CCOC(=O)C1=C(C)N=C2c3ccccc3C(=O)C2C1c1ccc(Br)cc1 (stereo not given) | 38.8% (inactive) |
| C=CCn1c(SCC(=O)/C(C#N)=C(\C)N)nc2sc(C)c(C)c2c1=O | 58.1% (active) |

From PubChem BioAssay AID1662 (Broad Institute, 2009)
